Experimental findings from PubChem BioAssay (NCI) are described below.

About 83,000 compounds went through this panel and 20% of them were active in at least one assay; those are over-represented in the sample as a whole.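 Interpretation: 100, growth as untreated; towards 0, rising growth inhibition; 0, no net growth; 0 to -100, cell death. Compounds scoring below 10 were considered active.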 The source made the active and inactive calls.

The test has as its system MDA-MB-468 breast. The test is described as follows: NCI-60 one-dose screen, 48 h (100 = growth as untreated, 0 = no growth, -100 = all killed). To be noted: 10 µM unless noted.
Take `Oc1ccc(C(c2ccc(O)cc2)c2ccc(Cl)cn2)cc1`: the growth was -30.9% (active).
For `C/C(=C(/c1ccccc1)c1ccc(OCC(O)CNCCN2CCOCC2)cc1)c1ccccc1` (stereo unspecified) the value was 53.1% (inactive); for `CCOc1ccccc1/C=N/Nc1nc2ccccc2o1`, 28.1% (inactive).
Regarding `c1ccc2c(-c3nccs3)c[nH]c2c1`, the growth is 91.3% (inactive).
The same measure for `Cn1cc(-c2csc(-c3ccccc3)n2)c2cccnc21`: -34% [100 µM] (active); for `CO[C@H](C(=O)[C@@H](O)[C@@H](C)O)[C@@H]1Cc2cc3cc(O[C@H]4C[C@@H](O[C@H]5C[C@@H](O)[C@H](O)C(C)O5)[C@H](O)C(C)O4)c(C)c(O)c3c(O)c2C(=O)[C@H]1O[C@H]1C[C@@H](O[C@H]2C[C@@H](O[C@H]3C[C@@H](OC)[C@H](O)C(C)O3)[C@@H](O)C(C)O2)C(O)(O)C(C)O1` (stereo partly specified): -30.2% (active); for `Cc1c2c(cc[n+]1Cc1ccccc1)c1ccc(OCC3CCCCC3)cc1n2CC1CCCCC1`: -86.6% (active).
The same measure for `Cc1ccc2c(c1)C(C)Cc1c(Cl)ncnc1N2C` (stereo unspecified): -26.4% (active); for `CCOC(=O)c1c(C)nc2c(c1N)CC(=O)N2Cc1cc(OC)c(OC)c(OC)c1`: -4.22% (active).
For `CC(C)(C)c1cc(/C=N\NC(=O)/C=C/C=C/c2ccc3c(c2)OCO3)c(O)c(C(C)(C)C)c1` the value was 70.7% (inactive).
As for `CCOC(=O)c1cc(C(=O)c2cc(OC)c(OC)c(OC)c2)n2nc(C)ccc12`, the growth is 37.4% (inactive).
For `COc1ccc(-c2nnc3c4[nH]cnc4ncn23)c(OC)c1` the value was -16.2% (active); for `CCC(CC)NCCCCCNc1cc(OC)cc2cccnc12`, 57.8% (inactive); for `O=C(CBr)c1ccc(OC(=O)c2ccccc2)cc1`, 116% (inactive).
For `COc1cc(-c2nccc3[nH]c(-c4ccc5cc[nH]c5c4)nc23)cc(OC)c1OC` the value was -36.7% (active); for `O=C1C[C@@H]2/C(=C(O)\C=C\c3ccccc3)C(=O)C=C[C@@H]2O1`, -76.9% (active).
For `O=C(CCNNC(=O)c1ccncc1)NCc1ccccc1` the value was 75% (inactive).
`c1ccc2c(-c3c4ccsc4cc4[nH]c5ccccc5c34)c[nH]c2c1`: the growth is 15.7% (inactive).
For `N#C/C(=C\c1cn(Cc2ccccc2)c2ccccc12)C(=O)Nc1ncc(Cc2ccccc2Cl)s1` the value was -14.7% (active); for `[2H]C([2H])([2H])Oc1cccc(/C=C/C(=O)/C=C(/C=C/c2cccc(OC([2H])([2H])[2H])c2OC([2H])([2H])[2H])OB(F)F)c1OC([2H])([2H])[2H]`, 54.6% (inactive).
For `CC1=C(C)C(=O)C(Nc2cccc(C(=O)OC(C)(C)C)c2)=CC1=O` the value was 37.5% (inactive); for `COc1ccc(/C=C/C(=O)c2nnn(-c3ccc(Br)cc3)c2C)cc1OC`, 46.9% (inactive).
For `COc1cc2cc(NCc3ccc(F)cc3)nc(C)c2cc1OC` the value was 62.8% (inactive).
For the compound `Nc1nc(=O)n([C@H]2CC=C(CO)O2)cc1F`, the growth was 106% (inactive).
The same measure for `CCCCNC(=O)Oc1ccc(/C(=C(\C)c2ccc(Cl)cc2)c2ccc(OCCN(CC)CC)cc2)cc1`: 71.8% (inactive); for `COc1ccc(-c2nc(SCCC(C)C)nc(Nc3ccc(F)c(Cl)c3)c2C#N)cc1`: 71.5% (inactive); for `CC(C)C(C(=O)CCN(C)C)c1ccc(Cl)cc1` (stereo unspecified): 78.6% (inactive).
For `CCCCCCCCCCCCNC(=O)[C@H]1CSC(c2ccc(OC)c(F)c2)N1` (stereo partly specified) the value was -81.4% (active); for `COc1cc(C(O)C2C(=O)OCC2C2(c3ccc4c(c3)OCO4)SCCCS2)cc(OC)c1OC` (stereo unspecified), 92.2% (inactive).
For `ClC(Cl)c1nc(-c2cccs2)n2nc(-c3ccccc3)cc2n1` the value was -56.4% (active); for `O=C1CC(N2C(=O)/C(=C/C(Cl)=C\c3ccc([N+](=O)[O-])cc3)SC2=S)C(=O)N1c1ccc(Cl)cc1` (stereo unspecified), -6.24% (active); for `CC1(C)C=Cc2cc(/C(N)=N/C(N)=N/c3nc4ccccc4s3)ccc2O1`, 74.1% (inactive).
On to `N=C(N)c1ccc(-c2ccc(-c3ccc4ccccc4c3)s2)s1`, for which the growth was -16.3% (active).
The same measure for `CCc1c(Nc2ccc(C)cc2)[nH]c(N)nc1=S`: 97.3% (inactive).
In the case of `CCCCC(CC#N)(CCC)CCC`, the growth was 112% (inactive).
The same measure for `CC[C@H](C)[C@@H]1NC(=O)[C@H]([C@@H](C)O)NC(=O)C(Cc2ccccc2)NC(=O)[C@@H]2CCCN2C(=O)C(C(C)C)NC(=O)C(Cc2ccccc2)NC(=O)CNC(=O)[C@@H]2CCCN2C1=O` (stereo partly specified): 53% (inactive).
